Laboratory results published in the supplement of paper PMC4166925.
± gives the standard deviation of the averaged measurements. In all, about 33,000 sequences were measured (“E-score (dimensionless, -0.5 to 0.5)”: median about -0.046, highest 2% from about 0.36 on). This is one part of a sample in which the highest values are shown more often than they occur.

Tested on: T1, SpTbr T-box DNA-binding domain (GST fusion)
T1 sequence: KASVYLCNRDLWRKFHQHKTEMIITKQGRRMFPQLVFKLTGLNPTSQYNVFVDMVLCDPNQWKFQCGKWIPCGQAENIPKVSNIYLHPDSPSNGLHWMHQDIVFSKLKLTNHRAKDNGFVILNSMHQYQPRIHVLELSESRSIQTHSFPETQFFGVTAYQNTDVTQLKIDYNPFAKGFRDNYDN
Assay: PBM E-score of 8-mer (E-score (dimensionless, -0.5 to 0.5)); Tbr is Tbrain of the sea star Patiria miniata (Pm) or the sea urchin Strongylocentrotus purpuratus (Sp); higher = stronger binding preference
Details: the construct has about 5 more residues each side
Procedure: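 Universal protein-binding microarray (Agilent AMADID 016060, 60-bp probes with a 35-bp variable region) incubated with 200 nM GST-fused Strongylocentrotus purpuratus Tbr T-box DNA-binding domain (residues 362-554) in PBS pH 7.5. Scored for every ungapped 8-mer (given with its reverse complement) as E-score (range -0.5 to 0.5; >0.45 counts as bound) and Z-score of median probe intensity. Two replicate arrays (datasets 1 and 2).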
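Note: protein at 200 nM in PBS on universal double-stranded arrays.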

Sequence	PBM E-score of 8-mer
ATGTGCTA	0.328 ± 0.024
CATGCCCC	-0.219 ± 0.047
AACACACC	0.326 ± 0.0067
AATGTGCG	0.3287 ± 0.0028
CTTTCACA	0.44384 ± 0.0002
CGGTGACG	0.233 ± 0.02
ACGAGAAC	0.186 ± 0.0072
TCGCGCGA	0.379 ± 0.0069
GTGTGAGA	0.4699 ± 0.0024
CGTGTGTC	0.172 ± 0.058
GGCCACTA	-0.0216 ± 0.031
ACGGTGTA	0.137 ± 0.026
AGTTACTG	-0.0684 ± 0.048
CGCTCACA	0.263 ± 0.015
CGTTTCAA	-0.029 ± 0.015
TAACCTGA	-0.0659 ± 0.025
GATGTCCA	-0.22 ± 0.056
TACCTACA	-0.24 ± 0.016
CGTTCACA	0.418 ± 0.0069
AACACGTC	0.372 ± 0.009
AGTGTGAT	0.4721 ± 0.0012
CGTGTGAC	0.399 ± 0.012
GGTTCAAA	-0.343 ± 0.0085
TGCGACAA	0.271 ± 0.022
ATCGTGAG	0.208 ± 0.0056

Sequence	PBM E-score of 8-mer
AAAAAAGT	-0.074 ± 0.11
CAGGCTAC	-0.221 ± 0.014
AAGGGTGG	0.146 ± 0.028
GGTTGTCA	0.338 ± 0.0013
AGTTCCAT	0.00979 ± 0.0044
AGTGCTGA	0.0461 ± 0.029
AGCTGTCG	0.263 ± 0.013
AGAGGTGA	0.298 ± 0.023
AAGGCACA	-0.16 ± 0.04
AACAAGTG	0.298 ± 0.035
TCCAATAA	-0.0798 ± 0.025
CACCTTAA	0.387 ± 0.004
CGGTGTTA	0.3373 ± 0.0021
ACACTTCA	0.412 ± 0.0084
AGGTGTTC	0.3819 ± 0.00093
AACACATG	0.336 ± 0.046
TCATTTAA	-0.193 ± 0.036
TGTGGTAA	0.133 ± 0.02
GGCTAACA	0.235 ± 0.024
AGAGTGTC	0.359 ± 0.0099
ACTTCACA	0.357 ± 0.02
AGCTAACG	0.236 ± 0.016
ACGAGGTC	-0.114 ± 0.018
CCGGTGTA	0.115 ± 0.037
GCCACAGC	0.00288 ± 0.017

Sequence	PBM E-score of 8-mer
GGCGCTAA	0.4 ± 0.035
ATAAGTCA	-0.102 ± 0.017
ATGGGGGC	-0.283 ± 0.021
GATGACCC	0.12 ± 0.0038
CACCACAC	0.3556 ± 0.0015
CCCGCTTC	0.139 ± 0.082
GAGGTGCC	0.379 ± 0.019
GCACCTCA	0.343 ± 0.02
AGCTGCCA	0.111 ± 0.099
CGCGCGAG	0.304 ± 0.036
AGTGACAT	0.277 ± 0.056
GACAATGA	0.176 ± 0.0013
GCATAGAA	-0.126 ± 0.09
TACACGAA	-0.0857 ± 0.046
ACGTATGC	0.0191 ± 0.0035
CCAGTCAC	0.0388 ± 0.0065
AACAATGC	-0.018 ± 0.0069
GCTTGCTA	-0.156 ± 0.02
CACCTGCA	0.346 ± 0.0038
ACACCTCT	0.479 ± 0.0083
CACCTGCG	0.425 ± 0.0075
AAGTGTGT	0.331 ± 0.0059
AGGCGAGA	0.373 ± 0.012
AGTTGGCC	-0.112 ± 0.0038
AATGTGTG	0.4245 ± 0.0035

Sequence	PBM E-score of 8-mer
CGATCAGC	0.0172 ± 0.057
TCTGTTAA	0.131 ± 0.02
GTTTCAAA	-0.327 ± 0.079
AGACTCGA	-0.158 ± 0.006
CTGTGGAA	0.061 ± 0.12
GCGCTAAC	0.388 ± 0.007
ACTTCACG	0.312 ± 0.018
GATCGAGA	0.00394 ± 0.097
AAACTTGC	0.102 ± 0.0067
GGTGACTA	0.196 ± 0.039
ACTGAGGA	-0.0611 ± 0.02
AACCTTGC	0.00568 ± 0.0057
CAGGTGAG	0.399 ± 0.0058
TCGTGTCA	0.294 ± 0.0086
ATGTGTCA	0.4671 ± 0.00078
AGAGTGGG	-0.128 ± 0.066
ACCGACAC	0.373 ± 0.0082
CACCTGGA	0.297 ± 0.025
ATTCACAA	0.299 ± 0.061
CACCTTCG	0.396 ± 0.017
ATGCTCCG	-0.0668 ± 0.061
CCTCTGCA	-0.1407 ± 0.00062
ATGGGGGG	-0.172 ± 0.0088
GCCCACTA	-0.0422 ± 0.07
CACCTTCA	0.412 ± 0.0047

Sequence	PBM E-score of 8-mer
CCCAGAAA	-0.216 ± 0.045
GCCGGATA	-0.321 ± 0.0046
CTAGGTGC	0.3603 ± 0.003
CTCACGCC	0.397 ± 0.039
AACGCCTA	0.298 ± 0.038
AGCCCCCT	-0.356 ± 0.013
CCAAGAGG	0.12 ± 0.0026
ATACCTTA	0.1245 ± 0.00057
CCACGCGA	0.172 ± 0.028
CACACCAA	0.38 ± 0.017
AGTGGAGC	-0.0127 ± 0.11
ACAGTGTA	0.0565 ± 0.017
CTGTGATA	0.23 ± 0.055
AGGTGATC	0.116 ± 0.085
GAGCGCGA	0.279 ± 0.053
AGTCTCTC	-0.105 ± 0.029
GATCTCAC	0.371 ± 0.02
TACTTGGA	-0.311 ± 0.035
ATGTGTGA	0.4838 ± 0.001
CGTTCGCA	0.411 ± 0.0075
AGCTAGCT	0.0778 ± 0.066
GTGAGAGA	0.339 ± 0.0054
AGTGCGGA	0.257 ± 0.023
ACACTTTG	0.379 ± 0.005
AGGCTGGG	-0.179 ± 0.012

Sequence	PBM E-score of 8-mer
GCACTTCC	0.326 ± 0.017
AGGGACGA	0.053 ± 0.072
AACCTCAC	0.182 ± 0.034
AACACATC	0.375 ± 0.012
CCTCGCAG	0.128 ± 0.0015
GGTCGCGA	0.335 ± 0.017
ACACTTGC	0.4 ± 0.0054
CTCTTCAC	0.292 ± 0.018
GGTAGACA	-0.025 ± 0.028
GCTTGCGA	0.16 ± 0.0045
ACACGCCA	0.205 ± 0.0044
AACACACT	0.211 ± 0.022
AGTTCGCG	0.296 ± 0.038
AGGCGACA	0.37 ± 0.013
AGCTGTCC	0.00624 ± 0.016
CTCTCAGA	-0.187 ± 0.0034
AAGGGTAG	-0.0117 ± 0.11
AGTGCTAT	0.243 ± 0.079
GCTGTCAA	0.318 ± 0.049
CAGCCGGA	0.05 ± 0.018
AACAATTA	0.0621 ± 0.089
ACGCATGG	-0.144 ± 0.018
ACGTGTCC	0.0769 ± 0.048
TGACACCA	0.419 ± 0.0076
GCGTGAAC	0.456 ± 0.0075

Sequence	PBM E-score of 8-mer
TGCTAACA	0.369 ± 0.022
ACTCGTAC	-0.0977 ± 0.07
AAGACCTT	-0.259 ± 0.0063
GTCACACA	0.409 ± 0.03
GGGGCGCA	-0.227 ± 0.038
GTCAATAA	0.129 ± 0.034
GGCGTGCA	0.0836 ± 0.055
CATGCGCG	0.221 ± 0.023
CCTAACTC	-0.0227 ± 0.032
ATTCGCGG	0.275 ± 0.026
TCGTGACA	0.325 ± 0.0037
CACCTGAA	0.29 ± 0.0089
CGTGATAA	0.27 ± 0.036
TAGGGGCA	-0.127 ± 0.04
AGGTGAGC	0.2602 ± 0.00092
GCAATCGC	0.212 ± 0.0066
ACCTGGTA	-0.0333 ± 0.028
GCTTCACA	0.347 ± 0.013
GAGATTGC	0.116 ± 0.014
CTGTGGTC	-0.0438 ± 0.0053
AACTTTCG	0.00917 ± 0.0092
CGTTAACC	0.113 ± 0.07
GGAGAACC	0.0265 ± 0.00056
CAGTGCTC	0.0319 ± 0.0026
CGCGTGAC	0.355 ± 0.02

Sequence	PBM E-score of 8-mer
TCACTTCA	0.151 ± 0.018
CAGACCTG	-0.0842 ± 0.0016
ACTTCAAT	-0.0527 ± 0.032
AACACGAT	0.291 ± 0.022
ACGTGTCG	0.362 ± 0.015
CAACCCAG	-0.2068 ± 0.00038
GAGTTACC	0.144 ± 0.011
CACAGCAG	-0.0256 ± 0.044
CTGTACCA	-0.0774 ± 0.055
GTTGTTGA	0.239 ± 0.044
CCTACTAA	-0.0157 ± 0.06
ACGCCCAT	0.0516 ± 0.054
CCTTCACG	0.278 ± 0.019
TAGATCCA	-0.288 ± 0.061
AGTGAACA	0.175 ± 0.0043
CGCCCGTC	0.0569 ± 0.029
CAGTGACG	0.0986 ± 0.12
ATCACACG	0.417 ± 0.027
GGGTGAGA	0.424 ± 0.0073
CTTAACAC	0.429 ± 0.017
GGATAGAC	-0.202 ± 0.041
ATACCTCC	-0.0183 ± 0.066
CTGGTGTC	0.312 ± 0.033
ACCTGTCT	0.104 ± 0.0037
ACACCCGA	0.41 ± 0.0072

Sequence	PBM E-score of 8-mer
ACGCTTAA	0.11 ± 0.0092
GACCAAAA	-0.133 ± 0.0068
AGGTGTAC	0.294 ± 0.0088
ATGTGAAA	0.263 ± 0.03
AAAGTGAG	0.217 ± 0.0053
AGTGTCAA	0.453 ± 0.0054
CCTATTCG	-0.116 ± 0.11
CTCAAGGC	-0.137 ± 0.013
GGAGCAAC	0.0231 ± 0.049
CATGTCGA	-0.0673 ± 0.11
GGTGAACA	-0.0711 ± 0.04
ATTCACTC	0.115 ± 0.056
CAGATGAC	-0.0314 ± 0.026
CTAGCACC	0.415 ± 0.014
TCTGACAA	-0.0245 ± 0.056
GGTGACGA	0.418 ± 0.018
CCTCACAC	0.4723 ± 0.0005
AACCTCCA	-0.135 ± 0.018
GAGAATAC	-0.0812 ± 0.016
AAGTGACA	0.427 ± 0.013
AGCTAGCG	0.0935 ± 0.042
